Source: PubChem
Tau fluor cs: counter-screen for tau fibril formation inhibitors; tau K18 P301L Alexa594 fluorescence, heparin fibrillization; Potency, µM (highest dose often 57.7 µM), for inactives: top-dose activity change, negative = decrease; hit rate 0.93% among 280,000; AID 1463; further: nearly all actives have a fitted effect of over 55% in size
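Human tau K18 P301L (15 uM unlabeled, 0.24 uM Alexa 594-labeled) in 100 mM sodium acetate pH 7 with 20 uM heparin, 6 hr at 37 C. ThT 30 uM added, 1 hr ambient; Alexa 594 FP and total fluorescence read at 555/632 nm.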
TexasRed fluor: Texas Red fluorescence interference in TRb-SRC2 counter-screen | AID 1479 | hit rate 0.29% among 280,000 | Potency, µM (series often up to 106 µM), for the others: at the highest dose fluorescence change, negative = quenching | TRb/SRC2 Texas Red total fluorescence interference; active means well fitted curve in either direction with a large enough effect; inconclusive means small, poorly fitted or top-dose-only effect
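Human TRb ligand-binding domain at 0.6 uM with 20 nM Texas Red SRC2 peptide in Tris buffer containing 1 uM T3 and 5% DMSO, incubated with compound 5 h at ambient temperature. Total fluorescence (555/632 nm) calculated as parallel + 2 × perpendicular.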
Tau fibril ThT: tau fibrillization inhibition (ThT binding); hit rate 2.1% among 270,000; Potency, µM (top dose mostly 57.4 µM), inactives show at the highest dose activity, negative = inhibition, actives largely listed as inhibitors; recombinant tau K18 P301L (four-repeat tau fragment), heparin-induced fibrillization, ThT fluorescence; AID 1460; P10636; further: nearly all actives have a fitted effect of over 55% in size
Target sequence (P10636 561-689 P618L limits assumed): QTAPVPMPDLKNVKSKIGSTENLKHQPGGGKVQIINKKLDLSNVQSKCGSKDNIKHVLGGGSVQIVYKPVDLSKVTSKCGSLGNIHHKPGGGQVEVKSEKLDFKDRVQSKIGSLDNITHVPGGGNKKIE
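In this qHTS, human K18 P301L tau is incubated with compound and heparin for 6 hr at 37 C, and Thioflavin T fluorescence then reports fibril load.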
TRb-SRC2 inh: TRbeta-SRC2 interaction inhibition; AID 1469; hit rate 0.065% among 280,000; P10828; Potency, µM (titrated, usually from 106 µM), without a hit: at the top dose activity change, negative = inhibition, most hits filed as inhibitors; TRbeta-SRC2 peptide binding, fluorescence polarization; receptor liganded with 1 µM T3;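 further: plate controls were bound peptide for no effect and peptide without receptor for full effect; nearly all actives have a fitted effect of over 50% in size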
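Compounds were added to 0.6 uM TRb ligand-binding domain and 20 nM Texas Red-labeled SRC2 peptide in Tris buffer containing 1 uM T3, incubated 5 hr at ambient temperature, then read by fluorescence polarization.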
Tau fibril FP: inhibitors of human tau fibril formation; AID 1468; hit rate 0.39% among 280,000; P10636; K18 P301L tau heparin fibrillization, Alexa594 FP, 6 h; Potency, µM (series often up to 57.7 µM), for inactives: at the top dose activity, negative = inhibition, usual class: inhibitors; further: nearly all actives have a fitted effect of over 55% in size
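Quantitative HTS format: compounds meet 15 uM recombinant K18 P301L tau and Alexa 594-tau tracer in 100 mM sodium acetate pH 7; 20 uM heparin triggers fibrillization at 37 C over 6 hr; FP gives the signal.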
Active calls of the source: *; ? = inconclusive; · = not tested or not shown; [ ] = another dose, or the depositor's remark. Most compounds without a hit are left out; they make up all but 3.1% or so of the library. Unless noted, the call rests on the fitted dose curve; in most records, active means well fitted curve in the direction sought with a large enough effect; inconclusive means small, poorly fitted or top-dose-only effect, or another doubt; inactive means no such curve, though single readings can be large; an effect the other way counts as inactive or inconclusive. Unless noted, on the % scale 0 is the no-effect control and ±100 the full control effect; potency means the concentration at half of the fitted maximal effect.

SMILES | Tau fluor cs | TexasRed fluor | Tau fibril ThT | TRb-SRC2 inh | Tau fibril FP
COc1cccc(-n2c([S-])c(C(=O)Nc3ccc(S(=O)(=O)N4CCOCC4)cc3)[n+]3cc(C(N)=O)ccc23)c1 | -27.2% | -7.4% | -9.7% | 3.3% | -15.0%
Cc1cc(NC(=O)N2CC=C(c3c[nH]c4ccccc34)CC2)ccc1Br | 12.6µM*[quencher] | -2.0% | 7.94µM* | -5.2% | -9.9%
O=[N+]([O-])c1ccc(COc2cccc(CNc3ccc(F)cc3)c2)cc1 | ? | 0.5% | ? | -0.7% | 11.8%
COc1ccc(NC(=O)N2c3ccccc3C(C)=CC2(C)C)cc1 | -9.5% | 0.3% | ? | -0.4% | 6.1%
CC(=O)Nc1ccc(S(=O)(=O)Oc2ccc3c(c2)C(C)=CC(C)(C)N3)cc1 | 14.1µM*[quencher] | -0.9% | ? | 2.4% | ?
NC(=Nc1ccc(N)cc1)C(N)=Nc1ccc(N)cc1 | ? | -3.1% | 8.91µM* | 5.9% | ?
COc1ccc(/C(C)=N/Nc2nc3ccccc3nc2C)cc1OC | ? | -4.5% | 12.6µM* | 8.9% | ?
CCOc1cc(NC(=S)NCCCN2CCOCC2)c(OCC)cc1NC(=O)c1ccc(C)cc1 | 20.5%[2.34 µM] | -6.5% | 10.4% | -1.7% | 5.8%[2.34 µM]
O=C1C(Cl)=C(Nc2ccc3cn[nH]c3c2)C(=O)c2ccccc21 | 1.41µM*[quencher] | -12.9% | 1.78µM* | -6.9% | 7.94µM*
CCOC(=O)c1ccccc1NC(=O)N1CCOc2ccc(Cl)cc21 | 3.16µM*[quencher] | 4.47µM*[quencher] | 6.3% | -6.7% | -2.3%
COc1ccc(/C=C2\SC(=O)N(CCNC(=O)Cc3coc4cc(C)ccc34)C2=O)cc1OC | -24.8% | -0.1% | 12.6µM* | -1.9% | ?
CCOC(=O)c1c(C=O)c(C)n(Cc2ccc(Cl)cc2)c1C | -12.9% | -2.3% | ? | -3.9% | 1.9%
CCn1c2ccccc2c2cc(NC(=O)COC(=O)c3cc(S(N)(=O)=O)c(Cl)cc3Cl)ccc21 | 8.91µM*[quencher] | -3.8% | ? | -0.7% | 6.5%
O=C(O)C(S)[C@@H](S)C(=O)O (some centres not stated) | -28.7% | -13.2% | 7.94µM* | 4.4% | 11.2µM*
Cc1ccc(NC(=O)c2ccc(NCCCN3CCOCC3)c([N+](=O)[O-])c2)cc1Cl | ? | -3.7% | 12.6µM* | 5.0% | -1.1%
O=C(Nc1sc(-c2ccccc2)cc1C(=O)O)c1ccccc1 | ? | -12.0% | 12.6µM* | 5.3% | -8.5%
COc1ccc(CNc2ncnc3c2[nH]c2ccccc23)cc1 | 20µM*[quencher] | -0.9% | ? | -6.8% | -0.5%
COc1cccc(Oc2cn[nH]c2-c2ccc(O)cc2O)c1 | ? | -0.6% | -9.0% | 6.4% | ?
CCc1c(C)sc(NC(=O)c2cc(-c3cccc(Cl)c3)on2)c1C#N | -3.0% | -22.3% | ? | 5.5% | ?
COc1ccc(-c2ccc(C3C4C=CCCC4(C)C(=O)N3Cc3ccccc3)c(F)c2)cc1 (configuration not stated) | · | -0.8% | · | 3.2% | ·
NC(=O)[C@@H]1[C@@H]2C(=O)N(c3ccc(F)cc3)C(=O)[C@@H]2[C@H]2C=Cc3ccccc3N21 | -25.3% | 3.5% | 14.1µM* | 2.8% | ?
Cc1cccc(NC(=O)c2c(N)sc3c2CCC(C)C3)c1 (configuration not stated) | ? | -4.7% | 8.91µM* | 9.1% | -14.7%
COc1ccc(CNC(=O)c2sc3nc4c(c(C(F)(F)F)c3c2N)CCC4)cc1OC | -10.9% | -2.5% | -5.8% | -4.0% | 9.4%
C=C1c2cc(C)ccc2NC(=O)N1c1ccccc1 | -8.2% | -2.6% | -7.0% | 1.0% | -4.8%
COc1cc2c(C=O)c3c4c(cc(OC)c(OC)c4c2cc1OC)CCN3C | ? | -0.8% | 14.1µM* | -24.9% | -8.4%
SMILES | Tau fluor cs | TexasRed fluor | Tau fibril ThT | TRb-SRC2 inh | Tau fibril FP
C=CC(=O)OCCCCCCOC(=O)C=C | · | 3.6%[201 µM] | · | 7.9%[201 µM] | ·
COc1ccc(/C=N/Nc2nc3ccccc3[nH]2)c(OC)c1OC | ? | -5.9% | ? | -4.1% | 13.3%
CCOC(=O)c1sc2ncc([N+](=O)[O-])cc2c1N | -19.0% | -3.6% | 7.94µM* | 1.6% | 7.9%
COc1cc(NC(=O)COCc2cc(-c3ccc4c(c3)OCO4)on2)c(OC)cc1Cl | -18.5% | 0.0% | -17.8% | 1.3% | 6.8%
CC(=O)c1ccc(N2CCN(c3ccc(C(N)=O)cc3[N+](=O)[O-])CC2)cc1 | 5.6% | -0.7% | 5.1% | -3.5% | 4.4%
CCN(CC)c1ccc(NC(=O)Nc2ccc(C(C)=O)cc2)cc1 | 14.1µM*[quencher] | -0.2% | ? | -6.7% | 8.3%
